# Screening data as filed in PubChem BioAssay.
# TDP43 rescue: inhibitors of TDP-43 toxicity in yeast; AID 652104; Potency, µM (top dose mostly 46.1 µM), usual class: activators; actives 1.8% (n = 410,000); TDP-43 expressing yeast growth rescue, BacTiter-Glo, 24 h; also: nearly all actives have a fitted effect of over 50% in size
#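 Yeast cells expressing TDP-43 under galactose induction are exposed to compounds for 24 hr at 30 deg C. BacTiter-Glo luminescence measures growth, so protective compounds score as activators.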
# Abeta rescue: compounds reversing amyloid beta toxicity in yeast; actives 0.063% (n = 410,000); yeast expressing A-beta42, growth rescue, OD600, 48 h; response scale: 0% DMSO, 100% iron-clioquinol control; Potency, µM (highest dose often 46.1 µM), most hits filed as activators; also: nearly all actives have a fitted effect of over 55% in size
#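 Yeast growth medium received pinned compounds, then yeast cells expressing toxic A-beta were added; plates incubated at 30 C for 48 hr. Growth read as absorbance at 600 nm, normalized to DMSO and equimolar FeCl3 plus clioquinol controls.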
# FUS yeast rescue: suppressors of FUS proteinopathy in yeast; S. cerevisiae FUS-expressing, growth rescue, OD600, 24 h; Potency, µM (series often up to 76.6 µM), hits mostly activators; actives 0.24% (n = 390,000); also: nearly all actives have a fitted effect of over 55% in size
#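 S. cerevisiae expressing FUS from galactose induction served as the toxicity model. Growth after 24hr at 30C, read as absorbance at 600 nm, indicates suppression of toxicity; compounds dosed at several concentrations.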
# aSyn yeast inh: rescues yeast growth from alpha-synuclein toxicity; AID 652106; Potency, µM (series often up to 46.1 µM), usual class: activators; actives 0.14% (n = 370,000); Yeast expressing alpha-synuclein, growth rescue, BacTiter-Glo, 24 h; also: nearly all actives have a fitted effect of over 65% in size
#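 Readout is rescue of growth in alpha-synuclein-expressing yeast, so inhibitors of toxicity appear as activators. Growth after 24 hr at 30 deg C in galactose medium is quantified by luminescence.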
# Numbers stand for hits; - = inactive; ? = inconclusive; . = no result shown; [ ] = dose if it differs, or a comment. Sampled rows, rich in hits. Any-hit rate of the full collection: about 2.1%. Calls follow the shape of the dose curve; as a rule, active = well fitted curve in the direction sought with a large enough effect; inconclusive = small, poorly fitted or top-dose-only effect, or another doubt; inactive = no such curve, though single readings can be large; an effect the other way counts as inactive or inconclusive.
SMILES,TDP43 rescue,Abeta rescue,FUS yeast rescue,aSyn yeast inh
O=C(CCc1ccccc1)N(Cc1cccnc1)c1nc2c(F)cccc2s1,16µM,-,-,.
Cc1ccc(NC(=O)c2nnn(CC(=O)Nc3ccc4c(c3)OCO4)c2N)cc1C,-,-,-,-
Cn1nnc(NC(=S)NC(=O)c2cccc3ccccc23)n1,-,11.2µM,-,-
CCCC(=O)Nc1sc(Cc2ccccc2)c(C)c1C(N)=O,17.8µM,-,-,-
CC(=O)NCCc1nc(-c2ccc(Cl)cc2)no1,-,-,-,-
Cn1ccc2c(-c3ccc(CO)cc3)cc3c(c21)C1CCC3C1 (configuration not stated),35µM,-,?,-
Cc1ccccc1-c1cc2nc(NCc3cccnc3)n(C)c(=O)c2s1,-,-,-,-
C/C(=C\C(=S)Nc1ccccc1)Nc1ccc2ccccc2c1,12.6µM,-,-,-
Nc1cc([N+](=O)[O-])ccc1OCc1ccccc1,?,-,.,-
CCOC(=O)c1ccc(N2C(=O)c3n[nH]c(-c4ccco4)c3C2c2ccccc2OC)cc1 (configuration not stated),?,-,?,.
Cn1nnc(NC(=S)NC(=O)c2cccs2)n1,-,-,-,-
Cc1cccc(N2CCN(C(=O)c3nn(C)c4c3CSc3ccccc3-4)CC2C)c1 (configuration not stated),-,-,-,.
Brc1ccc(CSc2nnc(-c3cccnc3)o2)cc1,-[9.22 µM],-,-,-
NCCN(Cc1ccc(Cl)c(Cl)c1)c1ccc(Br)cn1,.,.,.,-
N/C(=N\OC(=O)c1cccc(Br)c1)c1ccccc1,13µM,-,-,-
COc1ccc(-c2nc3cnccn3c2Nc2ccc3c(c2)OCO3)cc1,-,-,28.2µM,-
Cc1ccc(-c2nc3ccc(Cl)cn3c2Cc2cccc(F)c2)cc1,14µM,-,-,?
CC(=O)Nc1cccc(C(=O)OCC(=O)c2ccc(S(=O)(=O)N3CCCCC3)cc2)c1,-,-,-,-
O=C(c1ccccc1Br)N1CCc2c([nH]c3ccccc23)C1,17.8µM,-,-,?
O=C(NC(=S)Nc1ccc(N2CCOCC2)c(Cl)c1)c1cncc(Br)c1,20µM,-,-,-
Cc1nc(N2CCN(c3ccccc3O)CC2)c2c(-c3ccccc3)csc2n1,?,-,-,-
CC[C@@H](C)C(NC(=O)OC(C)(C)C)c1cn([C@@H](CCCCNC(=O)OC(C)(C)C)C(=O)N2CCN(C(=O)OC(C)(C)C)CC2)nn1 (some centres not stated),-,-,-,-
Cc1ccc(-c2cc(-c3n[nH]c(=S)o3)c3ccccc3n2)cc1,?,-,-,-
COc1ccc(C2Nc3ccccc3C(=O)N2Cc2ccccc2)cc1COc1ccc(NC(C)=O)cc1 (configuration not stated),.,.,16µM,.
COc1ccc(-c2cn3c(n2)sc2cc(C(=O)NCC(C)c4ccccc4)ccc23)cc1 (configuration not stated),?,-,-,.
SMILES,TDP43 rescue,Abeta rescue,FUS yeast rescue,aSyn yeast inh
Cc1nn(CC(=O)c2ccc(Cl)s2)c(C)c1[N+](=O)[O-],-,-,17.8µM,-
CCN1CCN(C(c2ccc(SC)cc2)c2c(O)cc(C)n(Cc3ccco3)c2=O)CC1 (configuration not stated),-,-,-,.
CCOC(=O)c1cc(-c2ccccc2C)nn1CC1CC(c2ccc(OC)cc2)=NO1 (configuration not stated),-,-,-,-
COc1ccc(NC(=O)c2cn(-c3ccccc3)nc2-c2cc3ccccc3o2)cc1,-,-,-,-
CCOc1ccccc1COC(=O)c1cccc(-n2cnnn2)c1,18µM,-,-,-
COc1ccc([C@H]2CC(=O)C=C(c3cc(C)ccc3OC)C2)cc1,?,-,-,-
CCOC(=O)Cc1cc(C(=O)Nc2ccc(Br)cc2)sc1-c1ccc(C)cc1,-,-,-,.
NNc1ccc(Cc2ccc(Cl)cc2Cl)nn1,-,-,-,-
CCC(CC)C(=O)N1c2ccccc2C(C)(c2ccccc2)CC1(C)C (configuration not stated),?,-,-,.
O=C(O)CCCCCn1c(SCC(=O)c2ccc(O)c(O)c2)nc2ccsc2c1=O,-,-,.,-
O=C(CSc1nncs1)NCc1ccc2c(c1)OCO2,13µM,-,-,-
Cc1cccc(-n2nc(C)c(C(=O)Nc3cc(C)ccc3C)c2-n2cccc2)c1,-,-,-,.
Cc1nn(-c2ccccc2C(=O)O)c(=O)c2ccccc12,-,-,-,-
O=c1c(Cl)c(Cl)cnn1Cc1nnc(-c2ccccc2Br)o1,12.6µM,-,-,-
Cc1nc2c(OCc3ccc(C(F)(F)F)cc3)cccn2c1N(C)C(=O)CCC1CCCC1,-,-,22.4µM,-
CC(C)(C)c1ccc(-c2nnc3n2N=C(c2ccc4ccccc4c2)CS3)cc1,.,.,-,.
COc1cc(C(=O)Nc2nonc2-c2ccc(Cl)cc2)cc(OC)c1OC,-,-,-,.
CC1=C(c2cccc(Cl)c2)S(=O)(=O)NC1=NCc1ccccc1C,-,-,-,.
CC(C)N(C(=O)[C@H]1C[C@H](CC(=O)NCc2ccco2)C(=O)N2CCc3c([nH]c4cc(-c5ccco5)ccc34)[C@]12C)C(C)C,12.6µM,-,?,?
Cc1cc(C)cc(-n2ccnc2SCC(=O)Nc2ccccc2F)c1,?,-,-,-
Cc1ccc(C)c(N2CCN(C(=O)c3ccc(CS(=O)Cc4ccc(Cl)cc4)o3)CC2)c1 (configuration not stated),?,-,?,?
O=C(Nc1cccn(Cc2c(Cl)cccc2Cl)c1=O)c1c(Cl)cccc1Cl,10µM,-,-,-
O=C(OCc1ccccc1F)c1cc([N+](=O)[O-])ccc1N1CCOCC1,35.5µM,-,.,-
COCCCNc1oc(-c2ccc(COc3ccccc3C)o2)nc1C#N,16µM,-,-,.
N#CCC(=O)N/N=C/c1ccc(Sc2nc3ccccc3s2)o1,?,-,3.55µM,-
SMILES,TDP43 rescue,Abeta rescue,FUS yeast rescue,aSyn yeast inh
O=C(/C(=C/c1ccc(Cl)cc1)c1nc2ccccc2[nH]1)c1cccs1,3.16µM,-,-,-
Cn1nnnc1N=N/C(=N/Nc1ccccc1)c1ccccc1,?,?,-,3.2µM
N#Cc1c(Cl)cccc1N1CCSCC1,?,-,-,-
CC[C@]12c3[nH]c4ccccc4c3CCN1C(=O)C(CC(=O)NC/C=C(\C)CCC=C(C)C)C[C@@H]2C(=O)N1CCN(C(=O)C2CC2)CC1 (some centres not stated),-,-,17.8µM,-
CC(C)(C)C(=O)NC1CCCCN(Cc2cccc(Cl)c2)C1=O (configuration not stated),.,.,-,.
CSc1nc(N)c2ncn([C@@H]3O[C@H](COP(=O)(O)OP(=O)(O)O)C(O)[C@H]3O)c2n1 (some centres not stated),.,.,.,-
COc1cccc(NC(=O)CSC2=Nc3ccccc3C3=NC(CC(=O)NCc4ccc5c(c4)OCO5)C(=O)N23)c1 (configuration not stated),-,-,25.1µM,.
O=S1(=O)C=C(Sc2nc3cc(Cl)ccc3o2)c2ccccc21,12.6µM,-,-,-
COc1ccc(OC)c(Nc2ncnc3sccc23)c1,-,-,-,-
CCCCCCCCNS(=O)(=O)CC1NCc2cc(OC)ccc21 (configuration not stated),.,.,-,.
